“And” between values parts separate entries of the source, which are not always exact repeats. Equal values may be shown once. Inconclusive results are not listed. The source made the active and inactive calls. Unless noted, the call rests on the fitted dose curve; in most records, active means well fitted cell-killing curve with a large enough effect; inconclusive means small, poorly fitted or top-dose-only effect; inactive means flat fitted curve, though single readings scatter.

Experiment [1] can be described thus: Cell Viability - LYMP2-002 (AID 977).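 Further: series mostly up to about 92 µM; compound exposure lasted 24 h at 37 °C; plate controls were DMSO only for no effect and 92 µM tetraoctylammonium bromide for full effect.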 A digest of the protocol:
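Human lymphoblastoid cells, 2500/well, complete medium; 5 h 37 C settle; compound 24 h 37 C; CellTiter-Glo, 30 min RT; luminescence. Decrease in ATP = cytotoxicity; AC50 via Hill equation.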

Experiment [2] can be described thus: Cell Viability - LYMP2-006 (AID 978). Further: series mostly up to about 92 µM; on the % scale 0 is the no-effect control and ±100 the full control effect; nearly all actives have a fitted effect of over 60% in size. Put shortly: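 Human lymphoblastoid cells, 2500 per well, were preincubated 5 hr at 37 C, then exposed to compounds for 24 hr at 37 C in complete medium. Viability was read as intracellular ATP by CellTiter-Glo luminescence; AC50 from Hill-equation fits of qHTS concentration-response data.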
The nature of experiment [3]: Cell Viability - LYMP2-007 (AID 979).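 Further: cells exposed to compound for 24 h before reading; 0% = DMSO only and the negative end = 92 µM tetraoctylammonium bromide; nearly all actives have a fitted effect of over 60% in size.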 A digest of the protocol: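 Cells are seeded at 2500 per well and rested 5 hr. Compounds are then added over a concentration series for 24 hr at 37 C. CellTiter-Glo is added for 30 min at room temperature before luminescence reading.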
A short description of experiment [4]: Cell Viability - LYMP2-010 (AID 981). Further: on the % scale 0 is the no-effect control and ±100 the full control effect; nearly all actives have a fitted effect of over 55% in size. A digest of the protocol:
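Steps: seed 2500 LYMP2-010 cells per well; incubate 5 hr at 37 C; add compound; incubate 24 hr at 37 C; add CellTiter-Glo, wait 30 min at room temperature; read luminescence. Concentration-response fitted to Hill equation for AC50.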

A short description of experiment [5]: Cell Viability - LYMP2-012 (AID 982).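 Further: cellular ATP by luciferase luminescence where a drop means cytotoxicity; cells exposed to compound for one day before reading; 0% = DMSO only and full loss = 92 µM tetraoctylammonium bromide; nearly all actives have a fitted effect of over 55% in size.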
The nature of experiment [6]: Cell Viability - LYMP2-014 (AID 983).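 Further: series mostly up to about 92 µM; plate controls were DMSO only for no effect and 92 µM tetraoctylammonium bromide for full effect; nearly all actives have a fitted effect of over 50% in size.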 A digest of the protocol:
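Cells are plated at 2500/well and left 5 hr at 37 C. Compounds are added across a concentration range and incubated 24 hr at 37 C in complete medium. CellTiter-Glo is added, and luminescence is read after 30 min at room temperature.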

A short description of experiment [7]: Cell Viability - LYMP2-018 (AID 985).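 Further: compound exposure lasted 24 hr at 37 °C; plate controls were DMSO only for no effect and tetraoctylammonium bromide at 92 µM for full effect; nearly all actives have a fitted effect of over 50% in size.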 Put shortly: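 Seed 2500 lymphoblastoid cells per well, incubate 5 hr at 37 C, add compound and incubate 24 hr at 37 C, add CellTiter-Glo, wait 30 min at room temperature, then read luminescence.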
A short description of experiment [8]: Cell Viability - LYMP2-020 (AID 986).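 Further: series mostly up to about 92 µM; plate controls were DMSO only for no effect and tetraoctylammonium bromide at 92 µM for full effect; nearly all actives have a fitted effect of over 55% in size.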 Put shortly: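 Seed 2500 cells per well and incubate 5 hr at 37 C. Add compounds at a concentration series and incubate 24 hr at 37 C. Add CellTiter-Glo, wait 30 min at RT, read luminescence, and fit a Hill curve for AC50.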
Experiment [9] is described as follows: Cell Viability - LYMP2-024 (AID 988).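 Further: plate controls were DMSO only for no effect and 92 µM tetraoctylammonium bromide for full effect; nearly all actives have a fitted effect of over 60% in size.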 A digest of the protocol: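 qHTS cytotoxicity, human lymphoblastoid line, complete medium; 24 h cpd treatment, 37 C; CellTiter-Glo ATP luminescence readout; tetraoctylammonium bromide positive control; AC50 via Hill fit.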
The nature of experiment [10]: Cell Viability - LYMP2-026 (AID 989). Further: on the % scale 0 is the no-effect control and ±100 the full control effect; nearly all actives have a fitted effect of over 50% in size. Put shortly: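 Cells are seeded at 2500 per well and held 5 hr at 37 C. Compounds are added in concentration series for 24 hr, then CellTiter-Glo reagent is applied and luminescence read.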
The nature of experiment [11]: Cell Viability - LYMP1-002 - Assay at 24 hr (AID 993). Further: on the % scale 0 is the no-effect control and ±100 the full control effect. A digest of the protocol:
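Acute toxicity is measured as concentration-dependent loss of cellular ATP in a human lymphoblastoid line (Coriell LYMP1-002) after 24 h treatment in complete medium. ATP is quantified by luciferase luminescence and AC50 derived by Hill modelling.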

Experiment [12] is described as follows: Cell Viability - LYMP1-002 - Assay at 40 hr (AID 994).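 Further: 0% = DMSO only and full inhibition = 92 µM tetraoctylammonium bromide; nearly all actives have a fitted effect of over 60% in size.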 A digest of the protocol:
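Cells are plated at 2500 per well and rested 5 hr at 37 C. Compounds are added and incubated 40 hr at 37 C. CellTiter-Glo reagent is added for 30 min at room temperature before luminescence is read.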

The nature of experiment [13]: qHTS Assay for Identification of Small Molecule Inducers of Hypoxia Response (AID 2120; active means well fitted curve in the direction sought with a large enough effect in the signal ratio, with a control signal flat, not every such curve was filed as active; the % refers to the signal ratio; further: 0% is about no effect). Put shortly: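 Cell-based qHTS for reporter induction: hypoxia response element controlled beta-lactamase in ME-180 cells. Compounds incubated 17 h at 37 degrees C; activity from blue/green (460/530 nm) ratio, inducers ranked by AC50.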
For orientation: Quantitative high-throughput screening tests each substance at several concentrations.

Experiment [14] concerns the target Estrogen receptor (Homo sapiens) (UniProt P03372). The experiment can be described thus: qHTS assay for small molecule antagonists of estrogen receptor alpha signaling (AID 588513; active means well fitted curve in the direction sought with a large enough effect in the signal ratio, with a control signal flat, not every such curve was filed as active; the % refers to the signal ratio; further: on the % scale 0 is the no-effect control and ±100 the full control effect). A digest of the protocol:
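ER-alpha-UAS-bla GripTite HEK 293 cells in medium with 2% charcoal/dextran-treated FBS were preincubated 4 h at 37 C, dosed with compound (1:2 titration), stimulated with 0.5nM 17-beta-estradiol for 18 h, then read by CCF4 beta-lactamase fluorescence.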

Experiment [15] shares this target. The experiment can be described thus: qHTS assay for small molecule agonists of estrogen receptor alpha signaling (AID 588514; calls by dose curve;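 further: 0% = vehicle only and 100% = reference agonist; nearly all actives have a fitted effect of over 70% in size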). Put shortly:
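Efficacy is expressed against 20 nM 17-beta-estradiol (100%) and DMSO basal (0%); EC50 from Hill equation. Assay: beta-lactamase reporter in ER-alpha-UAS-bla HEK 293 cells, 18 h compound incubation, CCF4 detection.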

Experiment [16] concerns the target Glucocorticoid receptor (Homo sapiens) (UniProt P04150). The experiment can be described thus: qHTS assay for small molecule agonists of glucocorticoid receptor signaling (AID 588532; active means well fitted curve in the direction sought with a large enough effect in the signal ratio, with a control signal flat; the % refers to the signal ratio;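 further: 100% = dexamethasone at 0.1 µM and 0% = DMSO only wells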). As to conditions: HeLa MMTV-bla, beta-lactamase ratio, agonist, 18 h; stronger effect = higher value; percent of dexamethasone control, DMSO zero. Put shortly: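 Cells were plated and rested 3-5 h at 37 C, compounds were added in titration and incubated 18 h, then CCF4 substrate was loaded for 2 h at RT before reading blue/green fluorescence. EC50 came from Hill-equation fitting.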

For experiment [17] the target is unchanged. The experiment in a line: qHTS assay for small molecule antagonists of glucocorticoid receptor signaling (AID 588533; active means well fitted inhibition curve with a large enough effect in the signal ratio, with a control signal flat, not every such curve was filed as active; the % refers to the signal ratio; further: on the % scale 0 is the no-effect control and ±100 the full control effect). A digest of the protocol:
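Antagonist-mode qHTS: compound titrations added to GRE-bla HeLa cells, then dexamethasone 2 nM final; 18 h, 37 C. CCF4 FRET fluorescence normalized to dexamethasone and DMSO; IC50 from Hill fit.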

The target of experiment [18] is Peroxisome proliferator-activated receptor delta (Homo sapiens) (UniProt Q03181). The experiment in a line: qHTS assay for small molecule agonists of peroxisome proliferator-activated receptor delta signaling (AID 588534; calls by dose curve;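 further: 0% = DMSO basal wells and 100% = positive control agonist at 10 µM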). Put shortly:
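Agonist-mode qHTS; reporter cells, 5 hrs 37 C pre-incubation; compound titration, 18 hrs 37 C; CCF4 dye, 2 hrs RT; fluorescence read. EC50/efficacy via Hill fit.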

Experiment [19] can be described thus: qHTS assay for small molecule antagonists of peroxisome proliferator-activated receptor delta signaling (AID 588535; active means well fitted inhibition curve with a large enough effect in the signal ratio, with a control signal flat, not every such curve was filed as active; the % refers to the signal ratio;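 on max response: cells co-treated with a PPAR-delta agonist as stimulator during compound exposure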). As to conditions: HEK293T PPARd-UAS-bla, beta-lactamase FRET ratio, 18 h; 460 nm channel. Put shortly:
(§1)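 Fluorescence from CCF4-loaded GeneBLAzer PPAR-delta-UAS-bla HEK293T cells (2 hrs RT loading) quantified reporter inhibition after an 18 hr, 37 C compound exposure across a titration.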

The target in experiment [20] is Peroxisome proliferator-activated receptor delta (Homo sapiens) (UniProt Q03181). The experiment is described as above. Put shortly: as §1
In experiment [21] the target is Peroxisome proliferator-activated receptor gamma (Homo sapiens) (UniProt P37231). The experiment can be described thus: qHTS assay for small molecule antagonists of peroxisome proliferator-activated receptor gamma signaling (AID 588537; active means well fitted inhibition curve with a large enough effect in the signal ratio, with a control signal flat, not every such curve was filed as active; the % refers to the signal ratio;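 further: reporter cells co-stimulated with 50 nM rosiglitazone agonist during compound treatment; % of control where 0% means no effect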). Put shortly:
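Fluorescence at 460 and 530 nm (405 nm excitation) reported beta-lactamase cleavage of CCF4 after 2 h room-temperature loading. HEK293 reporter cells in 1% charcoal/dextran-treated FBS had received compound and rosiglitazone for 16 h.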

Experiment [22] deals with Vitamin D3 receptor (Homo sapiens) (UniProt P11473). The experiment can be described thus: qHTS assay for small molecule antagonists of vitamin D receptor signaling (AID 588541; calls by dose curve;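 further: receptor activated by calcitriol during compound treatment; series mostly up to about 77 µM; on the % scale 0 is the no-effect control and ±100 the full control effect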). Put shortly: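 VDR-UAS-bla HEK293T cells in 2% charcoal-stripped FBS were stimulated with 1-alpha,25-dihydroxyvitamin D3 (3 nM final) plus compound for 16 h at 37 C. The beta-lactamase CCF4 readout was normalized to 50 nM agonist and DMSO, and Hill fits gave IC50.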
Sequence of Vitamin D3 receptor (Homo sapiens) (P11473 whole entry, looked up): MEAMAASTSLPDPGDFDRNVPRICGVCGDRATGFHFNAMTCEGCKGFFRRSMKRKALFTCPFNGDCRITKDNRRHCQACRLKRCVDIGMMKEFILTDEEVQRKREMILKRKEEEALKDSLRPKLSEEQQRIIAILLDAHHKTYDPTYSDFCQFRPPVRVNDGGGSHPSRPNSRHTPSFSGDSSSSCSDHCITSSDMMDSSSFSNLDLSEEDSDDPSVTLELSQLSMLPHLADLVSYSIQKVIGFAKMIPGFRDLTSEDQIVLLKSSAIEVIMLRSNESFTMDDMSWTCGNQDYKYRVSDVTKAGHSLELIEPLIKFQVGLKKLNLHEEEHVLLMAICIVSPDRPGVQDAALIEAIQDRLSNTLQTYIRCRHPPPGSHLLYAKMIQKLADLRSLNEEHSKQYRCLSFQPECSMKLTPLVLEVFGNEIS

Sequence of Peroxisome proliferator-activated receptor delta (Homo sapiens) (Q03181 whole entry, looked up): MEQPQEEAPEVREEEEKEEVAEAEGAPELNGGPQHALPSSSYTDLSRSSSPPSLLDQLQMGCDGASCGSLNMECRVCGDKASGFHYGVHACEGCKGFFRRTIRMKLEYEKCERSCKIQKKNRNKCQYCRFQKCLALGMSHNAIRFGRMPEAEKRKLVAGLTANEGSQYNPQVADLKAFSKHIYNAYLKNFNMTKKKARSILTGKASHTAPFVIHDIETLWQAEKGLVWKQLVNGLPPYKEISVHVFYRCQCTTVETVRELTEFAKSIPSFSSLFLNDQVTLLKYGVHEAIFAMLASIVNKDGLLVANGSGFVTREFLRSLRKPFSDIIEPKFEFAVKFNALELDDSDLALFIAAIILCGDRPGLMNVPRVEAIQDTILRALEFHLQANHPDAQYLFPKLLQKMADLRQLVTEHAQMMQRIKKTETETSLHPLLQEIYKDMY
Sequence of Glucocorticoid receptor (Homo sapiens) (P04150 whole entry, looked up): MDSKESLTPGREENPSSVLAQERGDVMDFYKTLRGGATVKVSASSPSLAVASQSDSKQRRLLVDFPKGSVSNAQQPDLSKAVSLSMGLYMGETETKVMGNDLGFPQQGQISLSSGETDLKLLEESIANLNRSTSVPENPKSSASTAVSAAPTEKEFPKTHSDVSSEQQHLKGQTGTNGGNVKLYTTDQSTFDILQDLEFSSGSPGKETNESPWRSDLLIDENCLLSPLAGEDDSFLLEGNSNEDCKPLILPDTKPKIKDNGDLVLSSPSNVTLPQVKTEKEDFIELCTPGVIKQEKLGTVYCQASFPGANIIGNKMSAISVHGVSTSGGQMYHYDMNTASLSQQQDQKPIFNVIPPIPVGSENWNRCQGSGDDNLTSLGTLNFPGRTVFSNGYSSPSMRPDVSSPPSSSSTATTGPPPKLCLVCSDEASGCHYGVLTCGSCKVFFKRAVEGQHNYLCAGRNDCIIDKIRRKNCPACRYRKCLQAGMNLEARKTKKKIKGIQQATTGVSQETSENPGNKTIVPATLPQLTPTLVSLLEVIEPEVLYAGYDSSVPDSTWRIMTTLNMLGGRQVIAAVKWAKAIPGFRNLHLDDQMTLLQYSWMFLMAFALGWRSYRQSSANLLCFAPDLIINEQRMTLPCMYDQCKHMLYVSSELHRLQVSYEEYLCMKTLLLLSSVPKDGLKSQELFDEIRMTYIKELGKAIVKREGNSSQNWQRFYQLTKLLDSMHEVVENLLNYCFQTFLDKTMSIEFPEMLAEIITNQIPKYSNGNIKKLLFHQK
Sequence of Estrogen receptor (Homo sapiens) (P03372 whole entry, looked up): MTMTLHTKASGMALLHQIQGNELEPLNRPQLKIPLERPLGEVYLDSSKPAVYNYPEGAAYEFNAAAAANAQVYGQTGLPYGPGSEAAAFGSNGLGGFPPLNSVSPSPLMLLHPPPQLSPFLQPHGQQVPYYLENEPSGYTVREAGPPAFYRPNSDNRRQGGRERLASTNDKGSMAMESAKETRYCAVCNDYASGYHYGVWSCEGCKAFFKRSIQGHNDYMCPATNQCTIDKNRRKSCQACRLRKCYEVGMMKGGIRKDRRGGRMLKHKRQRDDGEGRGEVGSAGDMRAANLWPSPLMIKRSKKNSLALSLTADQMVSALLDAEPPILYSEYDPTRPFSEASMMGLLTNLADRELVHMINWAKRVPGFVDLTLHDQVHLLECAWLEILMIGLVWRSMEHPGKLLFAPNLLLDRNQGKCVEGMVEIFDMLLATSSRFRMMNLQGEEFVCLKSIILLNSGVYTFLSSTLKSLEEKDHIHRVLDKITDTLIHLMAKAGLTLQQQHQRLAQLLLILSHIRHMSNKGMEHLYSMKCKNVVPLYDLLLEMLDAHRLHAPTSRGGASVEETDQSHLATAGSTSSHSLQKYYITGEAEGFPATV
Sequence of Peroxisome proliferator-activated receptor gamma (Homo sapiens) (P37231 whole entry, looked up): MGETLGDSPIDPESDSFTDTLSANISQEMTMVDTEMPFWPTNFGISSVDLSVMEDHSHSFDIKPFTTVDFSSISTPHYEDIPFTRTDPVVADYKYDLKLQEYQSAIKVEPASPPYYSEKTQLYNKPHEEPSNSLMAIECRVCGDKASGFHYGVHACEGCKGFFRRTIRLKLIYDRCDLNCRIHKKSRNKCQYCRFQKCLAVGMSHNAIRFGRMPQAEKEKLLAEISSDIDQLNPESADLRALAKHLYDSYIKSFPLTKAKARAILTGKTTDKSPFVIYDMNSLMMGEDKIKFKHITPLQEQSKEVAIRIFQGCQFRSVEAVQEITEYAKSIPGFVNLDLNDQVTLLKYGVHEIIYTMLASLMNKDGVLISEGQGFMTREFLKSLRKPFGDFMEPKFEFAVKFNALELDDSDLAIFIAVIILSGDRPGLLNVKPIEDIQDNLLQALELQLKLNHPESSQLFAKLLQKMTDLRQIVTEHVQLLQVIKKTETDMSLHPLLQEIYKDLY

For the compound `Cc1ccccc1O`, the compound was classed as inactive in experiment [1], in experiment [2], in experiment [3], in experiment [5], in experiment [6] and in experiment [7]. In addition, the compound was called inactive in [8], in [9], in experiment [10], in experiment [11], in experiment [13] and in [20]. The outcome in experiment [22] was inactive. Also, the Potency result in experiment [4], in experiment [12], in [14], in experiment [15], in experiment [17] and in [18] was “inactive” throughout. In [21], the Potency entry is “inactive”. The activation in [16] was 1.9% (inactive) and -0.638% (inactive). The max response in experiment [19] was 12.8% and 44.7%.

The values are drawn from PubChem BioAssay (NCATS).
